{"source": "PubChem BioAssay AID1650", "about": "(Southern Research Specialized Biocontainment Screening …, 2009)", "note": "Entries with a potency or affinity are not part of this list. The source made the active and inactive calls. How the calls were made is not given here."}
{"test": "mammalian cell viability reduction – secondary assay, cytotoxicity control for West Nile virus antiviral project, dose response (AID 1650)", "conditions": "Mammalian host cell viability, cytotoxicity counter-screen; series mostly up to 10 µM"}
{"molecule": "Cc1ccc2[nH]c(=O)c(CN(CCCN(C)C)C(=O)Nc3ccc(Cl)cc3)cc2c1", "outcome": "inactive"}
{"molecule": "CCN1CCN(c2ccc(S(=O)(=O)N3CCCCC3)cc2NC(=O)Cc2c(Cl)cccc2Cl)CC1", "outcome": "inactive"}
{"molecule": "CCOC(=O)C(=CNc1ccc2c(c1)nnn2-c1ccc(Cl)cc1)C(=O)OCC", "outcome": "inactive"}
{"molecule": "CCn1cc(CNCc2cn(C)nc2-c2ccc(C3CCCCC3)cc2)cn1", "outcome": "inactive"}
{"molecule": "O=C(CCN1C(=O)/C(=C/c2ccccc2Cl)SC1=S)NCCc1ccc(O)cc1", "outcome": "inactive"}
{"molecule": "Cc1ccc(COc2cccc(/C=N/NC(=O)c3nnn(-c4nonc4N)c3C)c2)cc1", "outcome": "inactive"}
{"molecule": "Cc1cccc(-c2ccc(NC(=O)C3CCN(CC4CC4)CC3)cc2)c1", "outcome": "inactive"}
{"molecule": "CCN(CC)CCCC(C)NC(=O)c1c(NC(=O)c2ccccc2)sc2c1CCCC2", "note": "(stereo unspecified)", "outcome": "inactive"}
{"molecule": "COc1ccc(N2CCN(c3oc(-c4ccc(OC)c(OC)c4)nc3C#N)CC2)cc1", "outcome": "inactive"}
{"molecule": "CCOc1ccc2nc(N3CCCC(C(=O)NCCCN4CCCCC4)C3)sc2c1", "note": "(stereo unspecified)", "outcome": "inactive"}
{"molecule": "Cc1ccc(S(=O)(=O)N2CCCC2C(=O)Oc2ccccc2)cc1", "note": "(stereo unspecified)", "outcome": "inactive"}
{"molecule": "Cn1cnc([N+](=O)[O-])c1Oc1cccc2ccccc12", "outcome": "inactive"}
{"molecule": "COc1ccc(OCc2cccc(C(=O)Nc3ccc(CN4CCCCC4)cc3)c2)cc1", "outcome": "inactive"}
{"molecule": "CCN(CC)S(=O)(=O)c1ccc2c(c1)c(=O)c(C(=O)NCCc1ccc(OC)c(OC)c1)cn2C", "outcome": "inactive"}
{"molecule": "CCn1nc(C)c(CN2CCc3c([nH]c4ccccc34)C2c2ccc(F)c(OC)c2)c1C", "note": "(stereo unspecified)", "outcome": "inactive"}
{"molecule": "Cc1ccc(-n2ncc(C(=O)Nc3ccc(Cl)cc3)c2C2CCNCC2)cc1C", "outcome": "inactive"}
